Targets with a hit are over-represented here; the source holds about 7,900 in all. About 0.6% of all pairs of compound and target were hits. Unmarked numbers belong to inactive results.

Sequence of UniProt Q03468 (Q03468 whole entry, looked up): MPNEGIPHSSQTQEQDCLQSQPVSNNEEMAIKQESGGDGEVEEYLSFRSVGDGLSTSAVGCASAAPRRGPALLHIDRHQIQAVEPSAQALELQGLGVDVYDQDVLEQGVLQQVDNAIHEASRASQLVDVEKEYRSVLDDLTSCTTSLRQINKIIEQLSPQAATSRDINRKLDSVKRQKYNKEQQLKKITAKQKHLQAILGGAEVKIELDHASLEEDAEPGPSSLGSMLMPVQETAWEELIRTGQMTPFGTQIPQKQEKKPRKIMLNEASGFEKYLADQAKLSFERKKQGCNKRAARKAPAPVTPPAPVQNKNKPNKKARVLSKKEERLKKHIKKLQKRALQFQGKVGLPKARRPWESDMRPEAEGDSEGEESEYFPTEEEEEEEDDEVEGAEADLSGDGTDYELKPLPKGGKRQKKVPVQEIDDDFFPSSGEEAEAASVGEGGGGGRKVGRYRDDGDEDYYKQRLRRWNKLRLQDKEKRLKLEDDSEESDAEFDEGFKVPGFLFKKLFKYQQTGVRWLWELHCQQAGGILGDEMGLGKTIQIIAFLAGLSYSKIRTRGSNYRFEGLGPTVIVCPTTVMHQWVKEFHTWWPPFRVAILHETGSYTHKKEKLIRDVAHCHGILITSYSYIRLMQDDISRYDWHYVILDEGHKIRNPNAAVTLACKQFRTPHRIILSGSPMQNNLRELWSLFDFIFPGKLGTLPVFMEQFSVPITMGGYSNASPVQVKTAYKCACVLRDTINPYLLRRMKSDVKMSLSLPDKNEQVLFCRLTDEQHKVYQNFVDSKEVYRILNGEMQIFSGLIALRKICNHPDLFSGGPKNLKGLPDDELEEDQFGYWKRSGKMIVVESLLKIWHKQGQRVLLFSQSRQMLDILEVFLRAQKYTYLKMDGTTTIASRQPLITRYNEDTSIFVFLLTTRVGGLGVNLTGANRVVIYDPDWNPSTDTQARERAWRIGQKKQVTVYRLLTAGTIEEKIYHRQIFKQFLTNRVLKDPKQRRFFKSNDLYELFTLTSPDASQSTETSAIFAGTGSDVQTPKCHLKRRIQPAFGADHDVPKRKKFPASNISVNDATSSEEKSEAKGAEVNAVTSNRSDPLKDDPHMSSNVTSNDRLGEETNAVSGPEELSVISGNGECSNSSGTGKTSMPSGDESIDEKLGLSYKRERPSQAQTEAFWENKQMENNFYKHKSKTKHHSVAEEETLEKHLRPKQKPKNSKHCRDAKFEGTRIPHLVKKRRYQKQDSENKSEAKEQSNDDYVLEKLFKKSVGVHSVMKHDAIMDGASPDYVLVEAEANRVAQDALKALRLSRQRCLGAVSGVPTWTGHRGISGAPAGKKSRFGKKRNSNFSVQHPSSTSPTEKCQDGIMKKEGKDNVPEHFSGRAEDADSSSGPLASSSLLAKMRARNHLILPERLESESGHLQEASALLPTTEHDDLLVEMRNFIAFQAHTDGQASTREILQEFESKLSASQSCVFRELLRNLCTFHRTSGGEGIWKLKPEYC
Sequence of UniProt P39880 (P39880 whole entry, looked up): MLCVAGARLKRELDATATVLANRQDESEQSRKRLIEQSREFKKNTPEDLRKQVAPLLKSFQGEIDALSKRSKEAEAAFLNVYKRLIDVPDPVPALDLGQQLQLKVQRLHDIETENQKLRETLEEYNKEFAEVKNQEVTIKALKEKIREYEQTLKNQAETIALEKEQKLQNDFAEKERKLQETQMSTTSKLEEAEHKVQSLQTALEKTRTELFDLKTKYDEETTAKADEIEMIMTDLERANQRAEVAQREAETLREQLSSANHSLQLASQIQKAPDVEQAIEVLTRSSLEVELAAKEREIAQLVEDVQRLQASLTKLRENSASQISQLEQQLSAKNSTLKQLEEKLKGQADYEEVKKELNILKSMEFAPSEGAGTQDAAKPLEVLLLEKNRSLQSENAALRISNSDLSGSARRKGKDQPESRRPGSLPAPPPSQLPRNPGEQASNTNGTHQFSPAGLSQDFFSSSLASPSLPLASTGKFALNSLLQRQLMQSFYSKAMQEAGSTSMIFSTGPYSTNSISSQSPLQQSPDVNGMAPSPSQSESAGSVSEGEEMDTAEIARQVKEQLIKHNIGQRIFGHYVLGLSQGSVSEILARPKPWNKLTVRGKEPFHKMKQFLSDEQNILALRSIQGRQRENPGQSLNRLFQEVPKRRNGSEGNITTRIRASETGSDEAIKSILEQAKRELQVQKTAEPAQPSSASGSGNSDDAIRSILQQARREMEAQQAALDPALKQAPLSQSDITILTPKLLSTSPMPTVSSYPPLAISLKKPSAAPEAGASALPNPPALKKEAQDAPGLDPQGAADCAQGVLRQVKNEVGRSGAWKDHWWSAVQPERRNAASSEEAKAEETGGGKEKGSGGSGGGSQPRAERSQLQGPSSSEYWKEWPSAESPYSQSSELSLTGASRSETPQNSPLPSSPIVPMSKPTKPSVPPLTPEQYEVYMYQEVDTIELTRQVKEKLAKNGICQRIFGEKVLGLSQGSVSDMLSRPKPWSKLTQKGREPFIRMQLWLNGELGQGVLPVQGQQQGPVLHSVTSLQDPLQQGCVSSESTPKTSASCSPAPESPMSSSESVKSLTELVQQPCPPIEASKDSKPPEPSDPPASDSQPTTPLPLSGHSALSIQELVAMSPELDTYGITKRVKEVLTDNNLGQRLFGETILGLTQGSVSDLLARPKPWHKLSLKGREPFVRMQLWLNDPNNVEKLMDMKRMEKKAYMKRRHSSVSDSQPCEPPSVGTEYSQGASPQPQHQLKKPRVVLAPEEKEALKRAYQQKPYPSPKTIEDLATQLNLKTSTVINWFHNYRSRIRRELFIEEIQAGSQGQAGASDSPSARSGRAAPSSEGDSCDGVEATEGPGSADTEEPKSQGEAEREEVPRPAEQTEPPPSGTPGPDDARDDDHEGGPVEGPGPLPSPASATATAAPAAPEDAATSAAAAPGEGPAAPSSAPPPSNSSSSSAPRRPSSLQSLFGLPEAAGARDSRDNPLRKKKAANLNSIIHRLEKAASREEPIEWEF
Sequence of UniProt Q8IYI6 (Q8IYI6 whole entry, looked up): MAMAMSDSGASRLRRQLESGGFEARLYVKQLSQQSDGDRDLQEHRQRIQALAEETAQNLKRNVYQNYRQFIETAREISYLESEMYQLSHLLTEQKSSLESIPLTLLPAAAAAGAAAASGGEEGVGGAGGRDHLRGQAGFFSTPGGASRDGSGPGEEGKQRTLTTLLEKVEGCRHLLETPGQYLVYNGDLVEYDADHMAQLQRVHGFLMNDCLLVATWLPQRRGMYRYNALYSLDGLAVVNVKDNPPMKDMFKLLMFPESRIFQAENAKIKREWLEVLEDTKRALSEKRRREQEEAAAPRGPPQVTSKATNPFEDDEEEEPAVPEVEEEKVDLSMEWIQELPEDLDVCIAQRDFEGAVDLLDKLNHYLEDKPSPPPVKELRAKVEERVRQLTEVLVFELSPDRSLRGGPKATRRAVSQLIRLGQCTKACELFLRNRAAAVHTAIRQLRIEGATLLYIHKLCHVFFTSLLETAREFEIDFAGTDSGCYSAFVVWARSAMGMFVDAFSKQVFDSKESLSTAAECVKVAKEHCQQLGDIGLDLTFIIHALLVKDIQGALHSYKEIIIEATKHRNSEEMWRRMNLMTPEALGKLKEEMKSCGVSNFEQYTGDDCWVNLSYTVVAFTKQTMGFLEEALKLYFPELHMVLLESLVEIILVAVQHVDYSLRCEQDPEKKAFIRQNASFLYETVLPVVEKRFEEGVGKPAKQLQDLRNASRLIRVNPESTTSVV
Sequence of UniProt P68104 (P68104 whole entry, looked up): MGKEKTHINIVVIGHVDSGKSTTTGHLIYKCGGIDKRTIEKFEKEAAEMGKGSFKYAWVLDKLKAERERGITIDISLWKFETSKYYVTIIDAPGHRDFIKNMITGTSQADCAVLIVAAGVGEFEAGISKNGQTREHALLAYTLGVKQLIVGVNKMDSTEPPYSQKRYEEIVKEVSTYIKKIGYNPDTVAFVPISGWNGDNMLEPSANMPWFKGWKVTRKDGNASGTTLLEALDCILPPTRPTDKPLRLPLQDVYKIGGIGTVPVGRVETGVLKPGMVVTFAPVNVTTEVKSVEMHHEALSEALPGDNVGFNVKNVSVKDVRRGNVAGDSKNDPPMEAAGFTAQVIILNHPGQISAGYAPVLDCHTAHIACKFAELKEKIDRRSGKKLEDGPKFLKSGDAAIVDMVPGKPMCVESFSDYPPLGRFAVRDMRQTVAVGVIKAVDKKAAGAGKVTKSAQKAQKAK
Sequence of UniProt Q9BQI3 (Q9BQI3 whole entry, looked up): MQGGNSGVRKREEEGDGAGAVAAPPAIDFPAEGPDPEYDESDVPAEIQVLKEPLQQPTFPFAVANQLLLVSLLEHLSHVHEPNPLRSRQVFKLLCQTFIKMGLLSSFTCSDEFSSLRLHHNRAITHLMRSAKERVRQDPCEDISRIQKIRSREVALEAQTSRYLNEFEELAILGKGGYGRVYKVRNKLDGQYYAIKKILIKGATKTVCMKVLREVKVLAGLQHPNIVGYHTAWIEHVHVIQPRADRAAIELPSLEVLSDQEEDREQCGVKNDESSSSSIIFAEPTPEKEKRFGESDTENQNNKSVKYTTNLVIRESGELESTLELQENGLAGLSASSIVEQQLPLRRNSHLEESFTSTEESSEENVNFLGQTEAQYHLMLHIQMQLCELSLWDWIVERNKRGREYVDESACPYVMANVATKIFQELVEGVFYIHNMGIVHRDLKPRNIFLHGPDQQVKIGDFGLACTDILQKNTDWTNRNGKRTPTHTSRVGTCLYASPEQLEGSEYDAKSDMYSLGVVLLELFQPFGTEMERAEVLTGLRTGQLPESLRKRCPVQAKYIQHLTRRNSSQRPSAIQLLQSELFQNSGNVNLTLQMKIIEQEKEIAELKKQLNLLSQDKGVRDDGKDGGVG
Sequence of UniProt Q96GG9 (Q96GG9 whole entry, looked up): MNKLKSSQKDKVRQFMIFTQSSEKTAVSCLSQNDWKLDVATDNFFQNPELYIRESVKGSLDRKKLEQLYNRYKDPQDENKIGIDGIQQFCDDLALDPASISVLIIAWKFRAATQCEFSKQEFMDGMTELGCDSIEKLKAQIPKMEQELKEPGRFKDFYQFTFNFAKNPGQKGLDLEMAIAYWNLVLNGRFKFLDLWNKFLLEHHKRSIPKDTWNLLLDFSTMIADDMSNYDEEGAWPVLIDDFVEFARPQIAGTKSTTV

Compound in the assay: CC(C)(C)Cn1c(N)nc2ccc(-c3[nH]c(C(C)(C)C)nc3-c3ccc(F)cc3)nc21 [ralimetinib]
The experiment in a line: log2 fold change, soluble protein after heating vs DMSO (PISA); higher = thermal stabilisation; K562 cells, 10 uM, 30 min; active = over 0.2 and 3.5 SD of the protein, either way, in both replicates (recomputed). Summed up:
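Thermal stability values are relative to control samples and come from duplicates. They are expressed as log2 fold changes. For measurement, K562 cells (2×10^6 cells/mL) received 10 μM compound for 30 min, and aliquots were heated for 3 min over 48°C-58°C, pooled, and extracted at 4°C in PBS with 0.5% NP-40. Soluble protein, the supernatant after 21,000xg for 90 min, was quantified by TMTpro 16plex LC-MS/MS with equalised channel sums.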
Take DCUN1D1 (UniProt Q96GG9): the log2 fold change is -0.047. The figure for DCAF10 (UniProt Q5QP82) is -0.082; for DENND10 (UniProt Q8TCE6) it is -0.003. As to EIF2AK1 (UniProt Q9BQI3), the log2 fold change was -0.011.

As for FAM3A (UniProt P98173), the log2 fold change was 0.023. The figure for ELOVL5 isoform 2 (UniProt Q9NYP7) is -0.058; for DHCR7 (UniProt Q9UBM7) it is 0.056; for EIF4G3 isoform 3 (UniProt O43432) it is -0.003.

For the target EIF3J (UniProt O75822), the log2 fold change was 0.093.

As for E2F4 (UniProt Q16254), the log2 fold change was 0.011. As to DOHH (UniProt Q9BU89), the log2 fold change was 0.004. In the case of ERLIN2 (UniProt O94905), the log2 fold change is 0.004. Consider EEF1A1 (UniProt P68104), for which the log2 fold change is 0.133. The same measure for EHBP1L1 (UniProt Q8N3D4): 0.083; for EXOC8 (UniProt Q8IYI6): 0.049; for DYNC1I2 isoform 2 (UniProt Q13409): 0.055. The figure for DTWD1 (UniProt Q8N5C7) is 0; for DOLPP1 (UniProt Q86YN1) it is -0.128; for ERCC6 (UniProt Q03468) it is 0.05.

As for CUX1 isoform 3 (UniProt P39880), the log2 fold change is -0.065.

DUS3L (UniProt Q96G46): the log2 fold change was 0.042.

EIF2S3 (UniProt P41091): the log2 fold change is 0.061. The figure for EGR1 (UniProt P18146) is 0.042.

(Values after the supplement of paper PMC10849652.)
